molecular target: Solute carrier family 2, facilitated glucose transporter member 1 (Homo sapiens) (UniProt P11166); test: ST_JUDE_LEISH: Cytotoxicity at 2uM final concentration against transgenic Leishmania Mexicana promastigotes LmGLUT1 that are glucose transport deficient and complemented with the human glucose transporter GLUT1. Activity is measured by DNA content using SYBR green in vitro; type: functional
Sequence (P11166 whole entry): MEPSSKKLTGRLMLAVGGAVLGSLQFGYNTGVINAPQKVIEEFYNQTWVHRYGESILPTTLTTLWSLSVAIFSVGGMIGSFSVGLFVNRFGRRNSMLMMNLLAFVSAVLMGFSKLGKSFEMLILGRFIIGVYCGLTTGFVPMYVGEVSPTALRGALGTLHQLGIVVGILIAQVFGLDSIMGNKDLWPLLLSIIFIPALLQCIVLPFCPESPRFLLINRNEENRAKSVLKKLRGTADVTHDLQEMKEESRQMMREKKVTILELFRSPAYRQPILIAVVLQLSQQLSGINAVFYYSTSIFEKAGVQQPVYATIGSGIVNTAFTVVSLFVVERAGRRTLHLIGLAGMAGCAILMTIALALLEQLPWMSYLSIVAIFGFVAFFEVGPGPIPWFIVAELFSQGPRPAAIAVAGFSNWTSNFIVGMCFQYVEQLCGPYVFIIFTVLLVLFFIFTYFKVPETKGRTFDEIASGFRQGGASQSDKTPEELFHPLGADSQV

**Q.** Which inhibition does the source give for `Cc1cccc2nc(-c3cccc(-c4ccc(NC(=O)c5cccnc5)cc4)c3)[nH]c12` here?
**A.** 3.18%

**Q.** With `CC(C)(C)OC(=O)N1CCN(c2ccccc2NC(=O)c2cccc(C(F)(F)F)c2Oc2ccc(F)cc2)CC1` as the compound, how does the inhibition read?
**A.** -1.41%

**Q.** `Cc1ccc(NC(=O)NC2CCN(c3ccnc4cc(Cl)ccc34)CC2)cc1` was tested. Which inhibition did it give?
**A.** 9.02%

**Q.** `CS(=O)(=O)c1ccc(-c2cc(C(F)(F)F)nc(N[C@@H]3CCCC[C@H]3OCc3ccccc3)n2)cc1` was tested. Which inhibition did it give?
**A.** 1.33%

**Q.** How did the inhibition turn out when `CNc1ccc(CNCc2cccc(-c3ccc(-c4nc5cccc(C)c5[nH]4)cc3)c2)cc1` was run?
**A.** 7.63%

**Q.** Which inhibition does the source give for `O=C(NCCCCN1CCC(c2ccc3c(c2OCc2ccncc2)CCCC3)CC1)c1ccc(NC(=O)c2ccc(Cl)cc2)cc1` here?
**A.** 2.33%

**Q.** For `Cc1c(C(=O)NCc2ccncc2)sc2nc(-c3cccc([N+](=O)[O-])c3)cn12`, which inhibition is on record?
**A.** 0.53%

**Q.** Which inhibition does the source give for `CCCN(CCCCCCN(CCC)CCc1ccc(O)c(O)c1)CCc1ccc(O)cc1` here?
**A.** 9.55%

**Q.** `O=C(Nc1cccc(-c2cccc(-c3nc4ccccc4[nH]3)c2)c1)Nc1ccc(F)c(F)c1F` was tested. Which inhibition did it give?
**A.** 2.74%

**Q.** For `CCCC(C(CC1CCC(C)CC1)C(=O)NC(CCCNc1ncccn1)C(=O)Nc1nccs1)N(O)C=O` (stereo not given), which inhibition is on record?
**A.** 3.88%

**Q.** How did the inhibition turn out when `CCCc1cnc2nc(N)nc(N)c2c1C` was run?
**A.** -2.96%

**Q.** Which inhibition does the source give for `CC(C)CCNC(=O)C1Cc2c([nH]c3cc(Br)ccc23)C2(CCN(Cc3ccccc3)CC2)N1` (stereo not given) here?
**A.** 15%

**Q.** `O=C(Nc1cccc(CN2CCCN(Cc3ccc(O)cc3)CC2)c1)c1ccc(Br)cc1` was tested. Which inhibition did it give?
**A.** 0.51%

**Q.** For `COc1cc2c(cc1C(F)(F)F)N(C(=O)Nc1cc(F)cc(-c3cccnn3)c1)CC2`, which inhibition is on record?
**A.** -2.16%

**Q.** How did the inhibition turn out when `Cc1ccc(C(=O)Nc2ccc(C)c(OC3CCN(Cc4ccco4)C3)c2)cc1` (stereo not given) was run?
**A.** 0.19%

**Q.** `CN(C)c1ccc(C=Cc2ccc3ccccc3n2)c(Cl)c1` was tested. Which inhibition did it give?
**A.** 91.5%

**Q.** With `CC1(C)N=C(N)N=C(N)N1OCCCCON1C(N)=NC(N)=NC1(C)C` as the compound, how does the inhibition read?
**A.** 3.48%

**Q.** `Cc1cccc2nc(-c3cccc(-c4cccc(NC(=O)c5cnn6cccnc56)c4)c3)[nH]c12` was tested. Which inhibition did it give?
**A.** 5.09%

**Q.** How did the inhibition turn out when `O=C(/C=C/c1ccc(Cl)c(Cl)c1)NCCCCCN1CCC(NC(=O)c2ccc3ccccc3c2)CC1` was run?
**A.** 0.51%

**Q.** Which inhibition does the source give for `CCCCN1CCN(Cc2cccc(NC(=O)c3ccc(Cl)c(Cl)c3)c2)CC1` here?
**A.** 13.4%

**Q.** `CC1(C)NC(N)=NC(=N)N1OCCCc1cccc(C(F)(F)F)c1` was tested. Which inhibition did it give?
**A.** -0.43%

**Q.** Which inhibition does the source give for `CCN(CCCN1CCCCC1)c1cc(C)nc(Nc2ccc(C(F)(F)F)cc2)n1` here?
**A.** 3.6%

**Q.** How did the inhibition turn out when `O=C(Nc1ccc([N+](=O)[O-])cc1)Nc1cc(C(F)(F)F)ccc1F` was run?
**A.** 0.91%

**Q.** For `Cc1cc(C)c(NC(=O)NC2CCN(CCCCCNC(=O)/C=C/c3ccc(Cl)c(Cl)c3)CC2)c(C)c1`, which inhibition is on record?
**A.** 4.35%

**Q.** `O=C(Nc1cc(Cl)ccc1O)c1cc(-c2ccccc2O)no1` was tested. Which inhibition did it give?
**A.** -2.41%

**Q.** How did the inhibition turn out when `CN(C(=O)Nc1ccc(C(F)(F)F)cc1)C1CCN(CCCCCNC(=O)/C=C/c2ccc(Cl)c(Cl)c2)CC1` was run?
**A.** 4.18%

**Q.** For `CCCc1cc(NCC)nc(Nc2ccc(F)cc2)n1`, which inhibition is on record?
**A.** 15.6%

**Q.** Which inhibition does the source give for `Oc1ccc(CCNc2nc(NCCOc3cccc4ccccc34)nc(N3CCNCC3)n2)cc1` here?
**A.** 3.36%

**Q.** Which inhibition does the source give for `COc1ccc2ncc(Cl)c([C@@H](O)CN3CCC(NCc4cc5c(cn4)OCCO5)CC3)c2c1` here?
**A.** 9.54%

**Q.** With `C[C@H](NC(=O)c1cc(-c2ccc(C(C)(C)C)cc2)no1)C(=O)O.C[C@H](NC(=O)c1conc1-c1ccc(C(C)(C)C)cc1)C(=O)O` as the compound, how does the inhibition read?
**A.** -0.02%

**Q.** For `NC(=O)c1ccc(NCC(=O)Nc2cccc(-c3cccc(-c4nc5cc(C(F)(F)F)ccc5[nH]4)c3)c2)cc1`, which inhibition is on record?
**A.** 3.23%

**Q.** How did the inhibition turn out when `Cc1cccc2nc(-c3ccc(-c4cccc(NC(=O)C(C)CN(C)C)c4)cc3)[nH]c12` (stereo not given) was run?
**A.** 8.52%

**Q.** `N=C(N)Nc1ccc(OCCCCCOc2ccc(NC(=N)N)c(Cl)c2)cc1Cl` was tested. Which inhibition did it give?
**A.** -0.79%

**Q.** Which inhibition does the source give for `CCN(CC)C(=O)C1CCN(C(C(=O)N2CCN(CC(=O)N3CCCC3)CC2)c2cc3ccccc3o2)CC1` (stereo not given) here?
**A.** 2.21%

**Q.** For `c1cc(CN2CCN(CCN3CCOCC3)CC2)cc(-c2ccc(-c3nc4ccccc4[nH]3)cc2)c1`, which inhibition is on record?
**A.** 10.9%

**Q.** `COc1ccc(OC)c(NC(=O)C2c3ccccc3C(=O)N(CC(C)C)C2c2cccs2)c1` (stereo not given) was tested. Which inhibition did it give?
**A.** -1.99%

**Q.** For `CC1(C)CCCN(Cc2c(O)ccc3c(O)c(-c4nc5ccccc5s4)c(=N)oc23)C1`, which inhibition is on record?
**A.** 4.5%

**Q.** `O=C(Nc1ccc(-c2cccc(-c3nc4ccccc4[nH]3)c2)cc1)Nc1ccc(F)c(F)c1F` was tested. Which inhibition did it give?
**A.** 0.73%

**Q.** `Cc1nc(Nc2ccc(C)c(Cl)c2)c2c(C)noc2n1` was tested. Which inhibition did it give?
**A.** 5.28%

**Q.** For `N#Cc1ccc2[nH]cc(CN3CCC4(CC3)CN(CCNCc3ccccc3)C(=O)O4)c2c1`, which inhibition is on record?
**A.** 4.35%

molecular target: Hexose transporter 1 (Plasmodium falciparum) (UniProt O97467); test: ST_JUDE_LEISH: Cytotoxicity at 2uM final concentration against transgenic Leishmania Mexicana promastigotes LmPfHT that are glucose transport deficient and complemented with the Plasmodium falciparum hexose transporter. Activity is measured by DNA content using SYBR green in vitro; type: functional

**Q.** How did the inhibition turn out when `Cc1cccc2nc(-c3cccc(-c4ccc(NC(=O)c5cccnc5)cc4)c3)[nH]c12` was run?
**A.** 4.09%

**Q.** With `CC(C)(C)OC(=O)N1CCN(c2ccccc2NC(=O)c2cccc(C(F)(F)F)c2Oc2ccc(F)cc2)CC1` as the compound, how does the inhibition read?
**A.** 0.7%

**Q.** With `Cc1ccc(NC(=O)NC2CCN(c3ccnc4cc(Cl)ccc34)CC2)cc1` as the compound, how does the inhibition read?
**A.** 7.47%

**Q.** `CS(=O)(=O)c1ccc(-c2cc(C(F)(F)F)nc(N[C@@H]3CCCC[C@H]3OCc3ccccc3)n2)cc1` was tested. Which inhibition did it give?
**A.** 1.84%

**Q.** `CNc1ccc(CNCc2cccc(-c3ccc(-c4nc5cccc(C)c5[nH]4)cc3)c2)cc1` was tested. Which inhibition did it give?
**A.** 5.63%

**Q.** With `O=C(NCCCCN1CCC(c2ccc3c(c2OCc2ccncc2)CCCC3)CC1)c1ccc(NC(=O)c2ccc(Cl)cc2)cc1` as the compound, how does the inhibition read?
**A.** 2.42%

**Q.** How did the inhibition turn out when `Cc1c(C(=O)NCc2ccncc2)sc2nc(-c3cccc([N+](=O)[O-])c3)cn12` was run?
**A.** -1.39%

**Q.** Which inhibition does the source give for `CCCN(CCCCCCN(CCC)CCc1ccc(O)c(O)c1)CCc1ccc(O)cc1` here?
**A.** 12%

**Q.** Which inhibition does the source give for `O=C(Nc1cccc(-c2cccc(-c3nc4ccccc4[nH]3)c2)c1)Nc1ccc(F)c(F)c1F` here?
**A.** 4.36%

**Q.** `CCCC(C(CC1CCC(C)CC1)C(=O)NC(CCCNc1ncccn1)C(=O)Nc1nccs1)N(O)C=O` (stereo not given) was tested. Which inhibition did it give?
**A.** 3.89%

**Q.** With `CCCc1cnc2nc(N)nc(N)c2c1C` as the compound, how does the inhibition read?
**A.** -0.62%

**Q.** Which inhibition does the source give for `CC(C)CCNC(=O)C1Cc2c([nH]c3cc(Br)ccc23)C2(CCN(Cc3ccccc3)CC2)N1` (stereo not given) here?
**A.** 11.3%

**Q.** Which inhibition does the source give for `O=C(Nc1cccc(CN2CCCN(Cc3ccc(O)cc3)CC2)c1)c1ccc(Br)cc1` here?
**A.** 0.85%

**Q.** How did the inhibition turn out when `COc1cc2c(cc1C(F)(F)F)N(C(=O)Nc1cc(F)cc(-c3cccnn3)c1)CC2` was run?
**A.** -2.17%

**Q.** How did the inhibition turn out when `Cc1ccc(C(=O)Nc2ccc(C)c(OC3CCN(Cc4ccco4)C3)c2)cc1` (stereo not given) was run?
**A.** 1.86%

**Q.** `CN(C)c1ccc(C=Cc2ccc3ccccc3n2)c(Cl)c1` was tested. Which inhibition did it give?
**A.** 83.8%

**Q.** With `CC1(C)N=C(N)N=C(N)N1OCCCCON1C(N)=NC(N)=NC1(C)C` as the compound, how does the inhibition read?
**A.** 3.55%

**Q.** `Cc1cccc2nc(-c3cccc(-c4cccc(NC(=O)c5cnn6cccnc56)c4)c3)[nH]c12` was tested. Which inhibition did it give?
**A.** 4.22%

**Q.** Which inhibition does the source give for `O=C(/C=C/c1ccc(Cl)c(Cl)c1)NCCCCCN1CCC(NC(=O)c2ccc3ccccc3c2)CC1` here?
**A.** 0.83%

**Q.** Which inhibition does the source give for `CCCCN1CCN(Cc2cccc(NC(=O)c3ccc(Cl)c(Cl)c3)c2)CC1` here?
**A.** 10.1%

**Q.** `CC1(C)NC(N)=NC(=N)N1OCCCc1cccc(C(F)(F)F)c1` was tested. Which inhibition did it give?
**A.** -0.35%

**Q.** Which inhibition does the source give for `CCN(CCCN1CCCCC1)c1cc(C)nc(Nc2ccc(C(F)(F)F)cc2)n1` here?
**A.** 3.63%

**Q.** With `O=C(Nc1ccc([N+](=O)[O-])cc1)Nc1cc(C(F)(F)F)ccc1F` as the compound, how does the inhibition read?
**A.** 1.47%

**Q.** Which inhibition does the source give for `Cc1cc(C)c(NC(=O)NC2CCN(CCCCCNC(=O)/C=C/c3ccc(Cl)c(Cl)c3)CC2)c(C)c1` here?
**A.** 2.53%

**Q.** How did the inhibition turn out when `O=C(Nc1cc(Cl)ccc1O)c1cc(-c2ccccc2O)no1` was run?
**A.** -2.61%

**Q.** How did the inhibition turn out when `CN(C(=O)Nc1ccc(C(F)(F)F)cc1)C1CCN(CCCCCNC(=O)/C=C/c2ccc(Cl)c(Cl)c2)CC1` was run?
**A.** 2.6%

**Q.** With `CCCc1cc(NCC)nc(Nc2ccc(F)cc2)n1` as the compound, how does the inhibition read?
**A.** 6.64%

**Q.** With `Oc1ccc(CCNc2nc(NCCOc3cccc4ccccc34)nc(N3CCNCC3)n2)cc1` as the compound, how does the inhibition read?
**A.** 0.4%

**Q.** With `COc1ccc2ncc(Cl)c([C@@H](O)CN3CCC(NCc4cc5c(cn4)OCCO5)CC3)c2c1` as the compound, how does the inhibition read?
**A.** 10.5%

**Q.** `C[C@H](NC(=O)c1cc(-c2ccc(C(C)(C)C)cc2)no1)C(=O)O.C[C@H](NC(=O)c1conc1-c1ccc(C(C)(C)C)cc1)C(=O)O` was tested. Which inhibition did it give?
**A.** 0.23%

**Q.** For `NC(=O)c1ccc(NCC(=O)Nc2cccc(-c3cccc(-c4nc5cc(C(F)(F)F)ccc5[nH]4)c3)c2)cc1`, which inhibition is on record?
**A.** 3.6%

**Q.** For `Cc1cccc2nc(-c3ccc(-c4cccc(NC(=O)C(C)CN(C)C)c4)cc3)[nH]c12` (stereo not given), which inhibition is on record?
**A.** 7.83%

**Q.** Which inhibition does the source give for `N=C(N)Nc1ccc(OCCCCCOc2ccc(NC(=N)N)c(Cl)c2)cc1Cl` here?
**A.** -1.31%

**Q.** `CCN(CC)C(=O)C1CCN(C(C(=O)N2CCN(CC(=O)N3CCCC3)CC2)c2cc3ccccc3o2)CC1` (stereo not given) was tested. Which inhibition did it give?
**A.** 0.62%

**Q.** Which inhibition does the source give for `c1cc(CN2CCN(CCN3CCOCC3)CC2)cc(-c2ccc(-c3nc4ccccc4[nH]3)cc2)c1` here?
**A.** 6.81%

**Q.** For `COc1ccc(OC)c(NC(=O)C2c3ccccc3C(=O)N(CC(C)C)C2c2cccs2)c1` (stereo not given), which inhibition is on record?
**A.** -2.35%

**Q.** How did the inhibition turn out when `CC1(C)CCCN(Cc2c(O)ccc3c(O)c(-c4nc5ccccc5s4)c(=N)oc23)C1` was run?
**A.** 1.38%

**Q.** With `O=C(Nc1ccc(-c2cccc(-c3nc4ccccc4[nH]3)c2)cc1)Nc1ccc(F)c(F)c1F` as the compound, how does the inhibition read?
**A.** -0.07%

**Q.** Which inhibition does the source give for `Cc1nc(Nc2ccc(C)c(Cl)c2)c2c(C)noc2n1` here?
**A.** 4.91%

**Q.** `N#Cc1ccc2[nH]cc(CN3CCC4(CC3)CN(CCNCc3ccccc3)C(=O)O4)c2c1` was tested. Which inhibition did it give?
**A.** 4.4%
